Measured values published in PubChem BioAssay.

Experiment: inhibitors of PAF-induced NFkB signaling in CF airway cells, dose response, cell-based, uHTS hits, panel, cytotoxicity readout (AID 624344)
Conditions: CF bronchial epithelial cells, PAF-induced NFkB reporter inhibition, with PAF, run 1; at 79 µM (top of the series) unless noted

Row | Structure (SMILES) | inhibition
1 | C/C(=N\Nc1cc(N2CCOCC2)ncn1)c1cccc([N+](=O)[O-])c1 | 115%
2 | COc1ccc(S(=O)(=O)N2c3cc(C)ccc3OCC2C(C)(C)C)cc1 (stereo not given) | 103%
3 | COc1ccc(C2=Nn3c(nnc3-c3ccccc3OC)SC2)cc1OC1CCOC1 (stereo not given) | 92.2%
4 | CN(c1ncnc(N)c1[N+](=O)[O-])C1CCCCC1 | 115%
5 | O=C1C=C(NC2=CC3OC(c4ccccc4)OCC3OC2=O)CCC1 (stereo not given) | 103%
6 | C=CCN(CC=C)c1ncnc2[nH]ncc12 | 99.9%
7 | COc1ccc(-n2cc(-c3ccccc3)c3c(N4CC(C)OC(C)C4)ncnc32)cc1 (stereo not given) | 102%
8 | CCOC(=O)C1=C(C)Nc2ccccc2N=C1NC(=O)c1oc2ccccc2c1COC | 90.5%
9 | CCN1CCN(Cc2ccc(NC(=O)c3ccc(C)c(NC(=O)c4ccno4)c3)cc2C(F)(F)F)CC1 | 105%
10 | O=C(NCc1ccco1)c1nc2c(nnn2Cc2ccccc2Cl)c(=O)[nH]1 | 115%
11 | COc1ccc(-c2nc(NC(=O)c3ccc(OCC(=O)Nc4ccc(F)cc4)c(OC)c3)sc2C)cc1 | 91.7%
12 | N=C1N(c2ccccc2)C(=S)C(=Nc2ccccc2)N1c1ccccc1 | 114%
13 | CC(=O)c1c(O)cc(O)c(C(C)=O)c1O | 110%
14 | CCCn1c(-c2nonc2N)nc2ccccc21 | 99.6%
15 | C=C1C(=O)C2=CC1CCC(=O)C1(C)CCC(OC(C)=O)C(C)(C)C1CC2O (stereo not given) | 94.6%
16 | COc1ccc(OC)c(-c2nnc3n2N=C(c2ccc(OC)c(OC4CCCC4)c2)CS3)c1 | 103%
17 | COc1ccc(COc2cc(-c3cccc(OC)c3)nc3ccc(NC(=O)c4cccnc4)cc23)cc1 | 98.7%
18 | CNC(=O)COC(=O)c1ccccc1C(=O)c1ccc(Cl)c([N+](=O)[O-])c1 | 103%
19 | C=CCN1c2ccccc2[C@]23C[C@@H](C(=O)OC)N(C(=O)c4ccc(Br)cc4)C2=NC(C(=O)OC)=C(C(=O)OC)[C@H]13 | 115%
20 | Cc1cccc(NC(=O)c2nc[nH]c2C(=O)NCCCNC(=O)c2[nH]cnc2C(=O)Nc2cccc(C)c2)c1 | 97.6%

Row | Structure (SMILES) | inhibition
21 | Cc1nn(-c2nccs2)c2c1C(=O)CC(C)(C)C2Br (stereo not given) | 108%
22 | CC[C@H](CO)Nc1nc(Nc2cccc(Cl)c2)c2ncn(C(C)C)c2n1 | 106%
23 | Cc1ccc2nc(SCC(=O)Nc3cc(C(F)(F)F)ccc3N3CCOCC3)[nH]c2c1 | 81.3%
24 | Nc1nccc(-c2ccc(-n3cnc4ccccc43)cc2)n1 | 101%
25 | COCCNc1nc(Oc2cncc(Cl)c2)c2sccc2n1 | 100%
26 | CCCCN(CCCC)c1ncnc2nc[nH]c12 | 102%
27 | Cc1ccc(NC(=O)/C=C/c2ccco2)nc1 | 95.8%
28 | CCC(=O)Nc1nc(C)c(-c2csc(Nc3cccc(O)c3)n2)s1 | 95.9%
29 | CC1CCc2c(sc3ncnc(N4CCOCC4)c23)C1 (stereo not given) | 114%
30 | COc1cc2c(c(OC)c1OC)-c1ccc(SC)c(=O)cc1C(NC(=O)C(F)(F)F)CC2 (stereo not given) | 72.8%
31 | COc1cc2oc(=O)cc(-c3ccc(-c4ccc(N(C)C)cc4)cc3)c2c(OC)c1OC | 54.9%
32 | O=C1N(c2ccccc2C(F)(F)F)O[C@]1(c1ccccc1)C1CCCCC1 | 90.7%
33 | Cc1cc(C)c2nc(C(F)(F)F)c(C#N)c(N)c2c1 | 97.7%
34 | Cc1cccc(C(=O)N[C@H](C(=O)Nc2nc3ccccc3[nH]2)C(C)C)c1 | 101%
35 | CC(C)C[C@@H]1NC(=O)[C@H](Cc2ccccc2)N(C)C(=O)[C@H](C)NC(=O)c2ccccc2NC(=O)[C@H](Cc2ccc(O)cc2)N(C)C1=O | 102%
36 | Cc1nn(-c2cccc(Cl)c2)c2nc(C(F)(F)F)[nH]c(=O)c12 | 96%
37 | COc1ccc(-n2nnnc2S(=O)(=O)Cc2ccc(C(=O)O)cc2)cc1 | 74.7%
38 | Cc1ccc2occ(/C=N/NC(=O)c3ccccc3Br)c(=O)c2c1 | 94.7%
39 | O=C(Nc1ccc(Cl)cc1)c1nc[nH]c1C(=O)NCCCCNC(=O)c1[nH]cnc1C(=O)Nc1ccc(Cl)cc1 | 98.8%
40 | COc1ccc(-c2cn[nH]c2-c2ccc(OCc3ccc([N+](=O)[O-])cc3)cc2O)cc1 | 105%

Experiment: as above
Conditions: CF bronchial epithelial cells, PAF-induced NFkB reporter inhibition, with PAF, run 2; at 79 µM (top of the series) unless noted

Row | Structure (SMILES) | inhibition
41 | C/C(=N\Nc1cc(N2CCOCC2)ncn1)c1cccc([N+](=O)[O-])c1 | 95.3%
42 | COc1ccc(S(=O)(=O)N2c3cc(C)ccc3OCC2C(C)(C)C)cc1 (stereo not given) | 81.9%
43 | COc1ccc(C2=Nn3c(nnc3-c3ccccc3OC)SC2)cc1OC1CCOC1 (stereo not given) | 92.2%
44 | CN(c1ncnc(N)c1[N+](=O)[O-])C1CCCCC1 | 102%
45 | O=C1C=C(NC2=CC3OC(c4ccccc4)OCC3OC2=O)CCC1 (stereo not given) | 111%
46 | C=CCN(CC=C)c1ncnc2[nH]ncc12 | 109%
47 | COc1ccc(-n2cc(-c3ccccc3)c3c(N4CC(C)OC(C)C4)ncnc32)cc1 (stereo not given) | 102%
48 | CCOC(=O)C1=C(C)Nc2ccccc2N=C1NC(=O)c1oc2ccccc2c1COC | 101%
49 | CCN1CCN(Cc2ccc(NC(=O)c3ccc(C)c(NC(=O)c4ccno4)c3)cc2C(F)(F)F)CC1 | 83.4%
50 | O=C(NCc1ccco1)c1nc2c(nnn2Cc2ccccc2Cl)c(=O)[nH]1 | 107%
51 | COc1ccc(-c2nc(NC(=O)c3ccc(OCC(=O)Nc4ccc(F)cc4)c(OC)c3)sc2C)cc1 | 96.2%
52 | N=C1N(c2ccccc2)C(=S)C(=Nc2ccccc2)N1c1ccccc1 | 103%
53 | CC(=O)c1c(O)cc(O)c(C(C)=O)c1O | 101%
54 | CCCn1c(-c2nonc2N)nc2ccccc21 | 95.5%
55 | C=C1C(=O)C2=CC1CCC(=O)C1(C)CCC(OC(C)=O)C(C)(C)C1CC2O (stereo not given) | 107%
56 | COc1ccc(OC)c(-c2nnc3n2N=C(c2ccc(OC)c(OC4CCCC4)c2)CS3)c1 | 110%
57 | COc1ccc(COc2cc(-c3cccc(OC)c3)nc3ccc(NC(=O)c4cccnc4)cc23)cc1 | 95.2%
58 | CNC(=O)COC(=O)c1ccccc1C(=O)c1ccc(Cl)c([N+](=O)[O-])c1 | 102%
59 | C=CCN1c2ccccc2[C@]23C[C@@H](C(=O)OC)N(C(=O)c4ccc(Br)cc4)C2=NC(C(=O)OC)=C(C(=O)OC)[C@H]13 | 101%
60 | Cc1cccc(NC(=O)c2nc[nH]c2C(=O)NCCCNC(=O)c2[nH]cnc2C(=O)Nc2cccc(C)c2)c1 | 75.5%

Row | Structure (SMILES) | inhibition
61 | Cc1nn(-c2nccs2)c2c1C(=O)CC(C)(C)C2Br (stereo not given) | 115%
62 | CC[C@H](CO)Nc1nc(Nc2cccc(Cl)c2)c2ncn(C(C)C)c2n1 | 108%
63 | Cc1ccc2nc(SCC(=O)Nc3cc(C(F)(F)F)ccc3N3CCOCC3)[nH]c2c1 | 48.5%
64 | Nc1nccc(-c2ccc(-n3cnc4ccccc43)cc2)n1 | 108%
65 | COCCNc1nc(Oc2cncc(Cl)c2)c2sccc2n1 | 115%
66 | CCCCN(CCCC)c1ncnc2nc[nH]c12 | 118%
67 | Cc1ccc(NC(=O)/C=C/c2ccco2)nc1 | 99.8%
68 | CCC(=O)Nc1nc(C)c(-c2csc(Nc3cccc(O)c3)n2)s1 | 104%
69 | CC1CCc2c(sc3ncnc(N4CCOCC4)c23)C1 (stereo not given) | 101%
70 | COc1cc2c(c(OC)c1OC)-c1ccc(SC)c(=O)cc1C(NC(=O)C(F)(F)F)CC2 (stereo not given) | 79%
71 | COc1cc2oc(=O)cc(-c3ccc(-c4ccc(N(C)C)cc4)cc3)c2c(OC)c1OC | 69.4%
72 | O=C1N(c2ccccc2C(F)(F)F)O[C@]1(c1ccccc1)C1CCCCC1 | 98.7%
73 | Cc1cc(C)c2nc(C(F)(F)F)c(C#N)c(N)c2c1 | 90.1%
74 | Cc1cccc(C(=O)N[C@H](C(=O)Nc2nc3ccccc3[nH]2)C(C)C)c1 | 70.1%
75 | CC(C)C[C@@H]1NC(=O)[C@H](Cc2ccccc2)N(C)C(=O)[C@H](C)NC(=O)c2ccccc2NC(=O)[C@H](Cc2ccc(O)cc2)N(C)C1=O | 103%
76 | Cc1nn(-c2cccc(Cl)c2)c2nc(C(F)(F)F)[nH]c(=O)c12 | 79.8%
77 | COc1ccc(-n2nnnc2S(=O)(=O)Cc2ccc(C(=O)O)cc2)cc1 | 102%
78 | Cc1ccc2occ(/C=N/NC(=O)c3ccccc3Br)c(=O)c2c1 | 114%
79 | O=C(Nc1ccc(Cl)cc1)c1nc[nH]c1C(=O)NCCCCNC(=O)c1[nH]cnc1C(=O)Nc1ccc(Cl)cc1 | 105%
80 | COc1ccc(-c2cn[nH]c2-c2ccc(OCc3ccc([N+](=O)[O-])cc3)cc2O)cc1 | 115%
